L3MBTL1 inh: blocks human L3MBTL1. Q9Y468. hit rate 0.66% among 230,000. AlphaScreen L3MBTL1–H3K9me1 peptide binding. AID 485360. Potency, µM (top dose mostly 57.1 µM), usual class: inhibitors; also: nearly all actives have a fitted effect of over 60% in size
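Displacement of a biotinylated histone H3(1-15) peptide monomethylated at Lys9 (75 nM) from L3MBTL1 (50 nM) was measured by AlphaScreen after a 30 min room-temperature compound incubation; cefsulodin titration served as intraplate control.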
BAZ2B block: blocks human BAZ2B. AlphaScreen BAZ2B-H3K14Ac peptide displacement. hit rate 4.4% among 360,000. Potency, µM (series often up to 114 µM), most hits filed as inhibitors. AID 504333; also: nearly all actives have a fitted effect of over 60% in size
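Compounds, titrated to a top concentration of 110 uM, were incubated 30 min at room temperature with preformed BAZ2B/acetyl-K14 H3 peptide complex (50 nM each). Proximity signal was measured by AlphaScreen after 20 min with beads.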
JMJD2A Tudor inh: blocks the human JMJD2A Tudor domain | hit rate 4.4% among 390,000 | Potency, µM (series often up to 114 µM), most hits filed as inhibitors | AlphaScreen JMJD2A-Tudor / H3K4me3 peptide binding; also: nearly all actives have a fitted effect of over 50% in size
KDM4E inh: inhibitors of human JMJD2E histone demethylase; hit rate 1.6% among 230,000; AID 2147; JMJD2E catalytic domain, FDH-coupled NADH fluorescence (FDH is formaldehyde dehydrogenase); Potency, µM (highest dose often 57.1 µM), hits mostly inhibitors; B2RXH2; active = well fitted inhibition curve with a large enough effect, not every such curve was filed as active; inconclusive = small, poorly fitted or top-dose-only effect, or another doubt; inactive = no such curve, though single readings can be large or run the other way; also: nearly all actives have a fitted effect of over 50% in size
PI5P4K alpha inh: blocks human PI5P4K alpha kinase activity; max response, %; P48426; PI5P4Kalpha enzyme, ADP-Glo luminescence, 60 min; active compounds read low; AID 652105; hit rate 1.2% among 330,000; active = max response of -50% or lower; inconclusive = between -30% and -50%; inactive = -30% or higher; also: value at the top dose of about 77 µM
Target sequence (P48426 whole entry, looked up): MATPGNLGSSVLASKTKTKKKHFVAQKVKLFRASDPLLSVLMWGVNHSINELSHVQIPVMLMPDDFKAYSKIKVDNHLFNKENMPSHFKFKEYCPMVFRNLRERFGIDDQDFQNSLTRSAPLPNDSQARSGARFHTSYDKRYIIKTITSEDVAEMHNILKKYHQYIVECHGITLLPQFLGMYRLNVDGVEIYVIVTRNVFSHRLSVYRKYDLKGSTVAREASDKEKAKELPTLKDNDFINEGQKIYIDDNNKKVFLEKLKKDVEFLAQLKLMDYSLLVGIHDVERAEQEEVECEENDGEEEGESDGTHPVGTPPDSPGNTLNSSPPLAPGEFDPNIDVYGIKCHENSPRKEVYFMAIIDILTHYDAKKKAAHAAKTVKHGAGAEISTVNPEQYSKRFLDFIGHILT
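ADP-Glo luminescence end-point after a 60 min room-temperature kinase reaction. PI5P4Kalpha and substrate in HEPES pH 7.4 buffer with EGTA, 0.1% CHAPS and 5% DMSO; ATP at 5 microM final.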
HP1b chromo inh: HP1-beta chromodomain-methylated histone interaction inhibition. AlphaScreen HP1-beta / biotin-H3K9me3 peptide binding. hit rate 0.56% among 390,000. Potency, µM (highest dose often 114 µM), actives largely listed as inhibitors. P83916; also: nearly all actives have a fitted effect of over 70% in size
Target sequence (P83916 whole entry, looked up): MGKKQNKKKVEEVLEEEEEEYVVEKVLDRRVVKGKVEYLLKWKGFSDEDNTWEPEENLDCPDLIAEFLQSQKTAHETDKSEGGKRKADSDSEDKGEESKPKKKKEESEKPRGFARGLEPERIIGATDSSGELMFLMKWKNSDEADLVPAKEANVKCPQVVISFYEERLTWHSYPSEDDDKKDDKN
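HP1-beta protein (50 nM final) preincubated 30 min at room temperature with biotinylated H3(1-18)K9me3 peptide (50 nM) in PBS pH 7.4, 0.01% Tween-20, then compound added for 30 min. AlphaScreen streptavidin donor/nickel chelate acceptor beads (10 ug/mL final), 30 min dark, luminescence read.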
Each line names hits and unclear results; the compound was inactive in the other large screens. An excerpt weighted towards active compounds, which were near 5.7% of everything screened. Unless noted, calls follow the shape of the dose curve; as a rule, active = well fitted inhibition curve with a large enough effect; inconclusive = small, poorly fitted or top-dose-only effect; inactive = no such curve, though single readings can be large or run the other way.

O=[N+]([O-])c1cccc(Nc2nc(Cl)nc(Cl)n2)c1	BAZ2B block 89µM (no result: L3MBTL1 inh)
CCN(CC)S(=O)(=O)c1cccc(C(=O)OCC(=O)Nc2ccccc2OC(F)F)c1	none (no result: L3MBTL1 inh, PI5P4K alpha inh)
CCN(CC)c1ccc(NC(=O)CCCN2C(=O)C(c3ccccc3)Oc3cccnc32)c(C)c1 (stereo unspecified)	none (no result: L3MBTL1 inh, KDM4E inh, PI5P4K alpha inh)
Nc1cc(=O)nc(SCC(=O)Nc2cccc(Cl)c2)n1CCc1ccccc1	none (no result: L3MBTL1 inh, KDM4E inh, PI5P4K alpha inh)
O=C(COC(=O)c1ccc(CO)cc1)Nc1ccc2ccccc2c1	none (no result: KDM4E inh)
O=C(Nc1nc(-c2ccccn2)cs1)c1ccco1	BAZ2B block 7.9µM, JMJD2A Tudor inh 56µM, KDM4E inh inconclusive, PI5P4K alpha inh inconclusive (no result: L3MBTL1 inh)
S=c1[nH]nc(-c2ccncc2)n1/N=C/c1cccc(Cl)c1	JMJD2A Tudor inh 11µM (no result: L3MBTL1 inh)
O=C(NCc1cc([N+](=O)[O-])ccc1O)c1cccnc1Sc1ccccc1	BAZ2B block inconclusive (no result: L3MBTL1 inh, KDM4E inh)
Fc1ccc(CN2CCC(Cc3ccccc3)CC2)cc1F	BAZ2B block inconclusive, JMJD2A Tudor inh 28µM (no result: KDM4E inh)
COc1ccccc1-n1cnc2cc(NS(=O)(=O)c3ccc(Br)cc3)ccc21	none (no result: L3MBTL1 inh)
Cc1noc(C)c1COc1ccc(C(=O)NCCc2ccc(F)cc2)cc1	none (no result: KDM4E inh)
CC(=O)c1cc(-c2ccccc2)n(CCC(=O)NC2CCCCCCC2)c1C	BAZ2B block 50µM
COc1ccc(Nc2nc(-c3c[nH]c4ccccc34)cs2)cc1	BAZ2B block 45µM
Cc1cc(/C=C2\SC(=S)NC2=O)c(C)n1C1CC1	BAZ2B block 44.7µM, JMJD2A Tudor inh 44.7µM (no result: PI5P4K alpha inh)
CN1/C(=C\C(=S)NC(=O)c2ccc([N+](=O)[O-])cc2)C(C)(C)c2ccccc21	BAZ2B block inconclusive, JMJD2A Tudor inh 50µM, HP1b chromo inh inconclusive
CCOc1ccc(NCc2cccn2-c2nnc(N3CCC(C(=O)NCc4ccccc4Cl)CC3)s2)cc1	none (no result: L3MBTL1 inh, KDM4E inh, PI5P4K alpha inh)
CCOC(=O)C1=C(C)N=c2s/c(=C\c3cccc(OCC(=O)O)c3)c(=O)n2C1c1ccccc1 (stereo unspecified)	JMJD2A Tudor inh inconclusive (no result: KDM4E inh)
CCOC(=O)c1ccc(Nc2nc3ccccc3n3c(C)nnc23)cc1	none (no result: L3MBTL1 inh, KDM4E inh, PI5P4K alpha inh)
CCOC(=O)C1=C(C)N=c2s/c(=C/c3cccc([N+](=O)[O-])c3O)c(=O)n2C1c1ccccc1 (stereo unspecified)	BAZ2B block 7.1µM, JMJD2A Tudor inh 28µM, PI5P4K alpha inh -55, HP1b chromo inh 14µM (no result: L3MBTL1 inh, KDM4E inh)
O=C(NCCN1CCNCC1)c1ccccn1	BAZ2B block inconclusive, JMJD2A Tudor inh 1.1µM, KDM4E inh inconclusive
O=C(c1ccccc1)c1ccc(NCCCn2ccnc2)c([N+](=O)[O-])c1	BAZ2B block 40µM, JMJD2A Tudor inh 40µM, HP1b chromo inh inconclusive (no result: L3MBTL1 inh, KDM4E inh)
CC1=C(C(=O)OCc2ccccc2)C(c2ccc(Cl)cc2)NC(=O)N1CCCC(=O)O (stereo unspecified)	PI5P4K alpha inh -100 (no result: KDM4E inh)
Cc1ccccc1C(=O)N1CCC(C(=O)N(CC(C)C)c2c(N)n(CC(C)C)c(=O)[nH]c2=O)CC1	none (no result: KDM4E inh)
NNC(=O)c1ccc([N+](=O)[O-])c(CS(=O)(=O)c2ccc(Cl)cc2)c1	none
O=C1C(=Cc2cn(-c3ccccc3)nc2-c2ccc(OCc3ccccc3F)cc2)SC(=S)N1CCS(=O)(=O)O	PI5P4K alpha inh -79 (no result: L3MBTL1 inh, BAZ2B block, JMJD2A Tudor inh, KDM4E inh, HP1b chromo inh)
CN(CCc1ccccn1)S(=O)(=O)c1ccc(F)cc1	BAZ2B block 45µM, JMJD2A Tudor inh 5.6µM, KDM4E inh inconclusive, HP1b chromo inh 28µM
Cc1ccc(-n2c(SCC(=O)OC(C)C)nnc2-c2ccccn2)cc1	BAZ2B block 50.1µM, JMJD2A Tudor inh 50.1µM (no result: PI5P4K alpha inh)
Cc1c(C(=O)Oc2cccc3cccnc23)cccc1[N+](=O)[O-]	BAZ2B block 14µM, JMJD2A Tudor inh 45µM, KDM4E inh inconclusive, HP1b chromo inh inconclusive (no result: L3MBTL1 inh)
